Rows were chosen to be rich in hits. Some 5.2% of all compounds tested hit in one or more screens of this group.
Tau FP inhib: blocks human tau fibril formation measured by polarization; Potency, µM (highest dose often 57.7 µM), actives largely listed as inhibitors; K18 P301L tau heparin fibrillization, Alexa594 FP, 6 h; actives 0.39% (n = 280,000); P10636; also: nearly all actives have a fitted effect of over 55% in size
Target sequence (P10636 561-689 P618L limits assumed): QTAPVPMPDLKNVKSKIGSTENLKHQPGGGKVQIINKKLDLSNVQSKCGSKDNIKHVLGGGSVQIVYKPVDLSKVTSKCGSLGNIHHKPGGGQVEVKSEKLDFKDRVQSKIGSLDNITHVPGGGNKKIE
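Read-out: fluorescence polarization of Alexa 594-labeled tau (0.24 uM), 555 nm excitation, 632 nm emission. Mixtures held 15 uM unlabeled K18 P301L, compound and 20 uM heparin, pH 7 acetate buffer, incubated 6 hr at 37 C.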
Sfp PPTase inh: inhibitors of Bacillus subtilis Sfp phosphopantetheinyl transferase; Q9F4F7; Biochemical Sfp PPTase activity, qHTS; Potency, µM, hits mostly inhibitors; actives 3.5% (n = 310,000);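 also: the enzyme is Sfp with the accession as filed and its product quenches rhodamine fluorescence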
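Step 1, compound plus 15 nM Sfp-PPTase, 15 min, room temperature. Step 2, add rhodamine-CoA (5 uM) and BHQ-2-YbbR (12.5 uM). Step 3, read 525/598 nm fluorescence at 0 and 30 min.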
Tau fibril ThT: blocks human tau fibril formation measured by thioflavin T; recombinant tau K18 P301L, heparin-induced fibrillization, ThT fluorescence; Potency, µM (top dose mostly 57.4 µM), hits mostly inhibitors; actives 2.1% (n = 270,000); also: nearly all actives have a fitted effect of over 55% in size
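Heparin-induced fibrillization of the P301L-mutant K18 repeat-domain fragment of human tau was followed by ThT binding in quantitative high-throughput format.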
Tau fluor counter: counter-screen for tau fibril formation inhibitors. tau K18 P301L Alexa594 fluorescence, heparin fibrillization. Potency, µM (doses to about 57.7 µM). actives 0.93% (n = 280,000); also: nearly all actives have a fitted effect of over 55% in size
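Human tau K18 P301L (15 uM unlabeled, 0.24 uM Alexa 594-labeled) in 100 mM sodium acetate pH 7 with 20 uM heparin, 6 hr at 37 C. ThT 30 uM added, 1 hr ambient; Alexa 594 FP and total fluorescence read at 555/632 nm.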
Coupling enz: inhibits coupling enzyme system, counter-screen for aldolase hits; coupling enzyme system counterscreen, AmpLite Red fluorescence; actives 0.67% (n = 290,000); activity change, negative = inhibition, % at 58.2 µM, hits read low; in the data active = activity change below about -30%
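Activity here indicates interference with the coupling reaction, not aldolase inhibition. Compounds at 57.5 uM final met coupling enzymes for 10 min at RT; substrate and AmpLite Red detection followed, with a 525/598 nm fluorescence read after 20 min.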
Of the large screens only hits and unclear results are named; the others gave an inactive call; [ ] = dose if it differs, or a comment. Unless noted, calls follow the shape of the dose curve; as a rule, active = well fitted curve in the direction sought with a large enough effect; inconclusive = small, poorly fitted or top-dose-only effect, or another doubt; inactive = no such curve, though single readings can be large; an effect the other way counts as inactive or inconclusive.

Cc1ccc(-c2nc3c(c(=O)[nH]c(=O)n3Cc3ccccc3)n2C)s1	none
Cc1cccnc1Nc1nc(-c2ccc(O)cc2O)cs1	Sfp PPTase inh 45µM
COc1cccc(CNCCSc2nnnn2C)c1OCc1ccccc1F	none (no result: Sfp PPTase inh, Coupling enz)
CN=c1scc(-c2ccc(F)cc2)n1/N=C/c1ccc(O)c(O)c1	Sfp PPTase inh 56µM, Tau fibril ThT 10µM, Tau fluor counter 18µM[quencher]
Cc1cccc(N2CCN(C(=O)c3cc4c(=O)[nH]c5ccc(C)cc5c4s3)CC2C)c1 (stereo not drawn)	Tau fibril ThT inconclusive, Tau fluor counter inconclusive (no result: Sfp PPTase inh, Coupling enz)
Clc1ccc(C2Nc3cccc4cccc(c34)N2)cc1	Sfp PPTase inh inconclusive (no result: Tau FP inhib, Tau fibril ThT, Tau fluor counter)
CCOc1ccccc1NC(=O)NCCn1c(=O)oc2ccc(C)cc21	none (no result: Sfp PPTase inh, Coupling enz)
O=C(Nc1ccc(N2CCCC2)cc1)c1ccc(Br)o1	Sfp PPTase inh inconclusive, Tau fibril ThT 8.9µM, Tau fluor counter inconclusive
CN1C(=O)c2oc3ccc(Br)cc3c(=O)c2C1c1ccncc1 (stereo not drawn)	Sfp PPTase inh 40µM
CCOc1cc(CNC(=O)Cn2ncn3c(cc4cc(F)ccc43)c2=O)cc(OCC)c1OCC	none (no result: Sfp PPTase inh, Coupling enz)
COc1cc(/C=N/Nc2ccc(S(N)(=O)=O)cc2[N+](=O)[O-])cc(OC)c1O	Tau fibril ThT 1.8µM, Tau fluor counter inconclusive
CC[C@H](C)[C@H](NC(=O)CNC(=O)[C@H](CCCNC(=N)N)NC(=O)[C@H](CO)NC(=O)[C@H](C)NC(=O)[C@H](Cc1ccc(O)cc1)NC(=O)[C@H](Cc1c[nH]c2ccccc12)NC(=O)[C@H](C)NC(=O)[C@@H]1CCCN1C(=O)[C@H](CC(N)=O)NC(=O)[C@@H](NC(=O)[C@H](CC(=O)O)NC(=O)[C@@H]1CCCN1C(=O)[C@@H](NC(=O)[C@H](CCCNC(=N)N)NC(=O)[C@@H](NC(=O)[C@H](CCC(=O)O)NC(=O)[C@H](CCSC)NC(=O)[C@H](CO)NC(=O)[C@H](Cc1cnc[nH]1)NC(=O)[C@H](CCCNC(=N)N)NC(=O)[C@H](Cc1cnc[nH]1)NC(=O)[C@@H](NC(=O)[C@H](CCCNC(=N)N)NC(=O)[C@@H](N)CO)[C@@H](C)O)[C@@H](C)CC)[C@@H](C)O)[C@@H](C)CC)C(=O)N[C@@H](CCCNC(=N)N)C(=O)N1CCC[C@H]1C(=O)N[C@H](C(=O)NCC(=O)N[C@@H](CCCNC(=N)N)C(=O)N[C@@H](Cc1ccccc1)C(N)=O)C(C)C	none (no result: Tau FP inhib, Tau fibril ThT, Tau fluor counter)
CC1(C)CC(=O)C2=C(C1)NC(=S)C(C#N)C21CCCCC1 (stereo not drawn)	Tau FP inhib inconclusive, Sfp PPTase inh 11µM, Tau fluor counter inconclusive (no result: Tau fibril ThT)
COc1cc(-c2nnc(SCC(=O)c3cc(C)n(CC4CCCO4)c3C)o2)cc(OC)c1OC (stereo not drawn)	Sfp PPTase inh 89µM, Tau fibril ThT inconclusive
O=C(Cn1c(=O)oc2cc(S(=O)(=O)N3CCCCCC3)ccc21)Nc1cccc(C(F)(F)F)c1	Tau FP inhib inconclusive (no result: Sfp PPTase inh, Coupling enz)
Cc1cc(C)c2cc(CN(Cc3ccc4c(c3)OCO4)Cc3nnnn3Cc3ccco3)c(=O)[nH]c2c1	Sfp PPTase inh 14µM
O=C(O)COc1ccccc1C(Nc1cccnc1)c1cc(Cl)c2cccnc2c1O (stereo not drawn)	Tau FP inhib 32µM, Sfp PPTase inh 22µM, Tau fibril ThT 18µM
Clc1cccc(-c2csc(Nc3cccnc3)n2)c1	Sfp PPTase inh 56.2µM, Tau fluor counter inconclusive
Cc1nnsc1C(=O)Oc1ccc(C(C)C)cc1	Tau fibril ThT inconclusive (no result: Sfp PPTase inh, Coupling enz)
COC(=O)c1c(N2C(=O)CC(Sc3ncccc3C(=O)O)C2=O)sc(C)c1C (stereo not drawn)	Sfp PPTase inh 89µM, Tau fluor counter inconclusive (no result: Tau fibril ThT)
Cc1ccc(-n2cccc2/C=C2/C(=N)N3C(=NC2=O)SN=C3S(C)(=O)=O)cc1Cl	Sfp PPTase inh 89µM, Tau fibril ThT inconclusive
COc1ccc2[nH]c3c(NCCC4=CCCCC4)ncnc3c2c1	Tau FP inhib inconclusive, Tau fibril ThT inconclusive, Tau fluor counter 7.9µM[quencher]
C=CCn1c(SCCN2C(=O)c3ccccc3C2=O)nc2scc(-c3ccccc3)c2c1=O	none
CC(/C=C1\SC(=S)N(NS(=O)(=O)c2ccccc2)C1=O)=C\c1ccccc1	Tau FP inhib inconclusive, Tau fibril ThT 10µM
Cc1ccc(C(=O)CSc2n[nH]c(C)n2)cc1	Sfp PPTase inh 89µM

From PubChem BioAssay
